{"source": "PubChem BioAssay (NCI)", "note": "This is part of a sample that, as a whole, favours compounds with a hit. Of some 83,000 tested, about 20% had one in any assay.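 Each cell line was grown in a 96-well plate and treated with one concentration of compound for 48 hours. Values below 10 were considered active.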 Activity calls are given as the source filed them.", "data": [{"system": "MDA-MB-468 breast", "experiment": "NCI-60 one-dose screen, 48 h (100 = growth as untreated, 0 = no growth, -100 = all killed)", "settings": "10 µM unless noted", "values": [{"smiles": "COc1ccc(/C(C)=N/NS(=O)(=O)c2ccc(C)cc2)cc1OC", "growth": "104% (inactive)"}, {"smiles": "COc1cccc(Nc2ncnn3ccc(CN4CC[C@@H](N)[C@H](O)C4)c23)c1", "growth": "-42.4% (active)"}, {"smiles": "CCc1nnc(CNc2ccc(Cl)cc2)o1", "growth": "114% (inactive)"}, {"smiles": "O=C(O)COc1ccccc1F", "growth": "93.5% (inactive)"}, {"smiles": "COc1cc(C2CC(c3ccc(Cl)cc3)=NN2C(C)=O)ccc1Oc1ccnc2cc(Cl)ccc12", "note": "(stereo not given)", "growth": "67.4% (inactive)"}, {"smiles": "Cc1ccc2[nH]c(-c3ccc(S(C)(=O)=O)cc3)c(/C=N/N=C(N)N)c2c1", "growth": "81.1% (inactive)"}, {"smiles": "N#C/C(=N\\Nc1ccccc1)C(=O)Nc1cc(-c2ccccc2)nn1-c1ccccc1", "growth": "-3.2% (active)"}, {"smiles": "COc1cc2cc(Oc3ccc(NC(=O)Nc4cccc(C(F)(F)F)c4)cc3)c(C)nc2cc1OCCN1CCOCC1", "growth": "-3.82% (active)"}, {"smiles": "COc1ccc2c(c1)[nH]c(=O)c1c3cccc(F)c3cn21", "growth": "51.8% (inactive)"}, {"smiles": "COc1ccc(NC(=O)C(=O)c2c[nH]c3ccc(F)cc23)cc1", "growth": "95.3% (inactive)"}, {"smiles": "COC(=O)c1[nH]nc2c1C1(C(=O)N(C)c3ccccc31)C(C#N)=C(N)O2", "note": "(stereo not given)", "growth": "97.5% (inactive)"}, {"smiles": "COc1cc(C(=O)Nc2ccc(N(C)C)cc2)cc(OC)c1OC", "growth": "80% (inactive)"}, {"smiles": "CN1CCN(c2ccc(C(=O)/C=C/c3ccc(Cl)c(C(F)(F)F)c3)cc2)CC1", "growth": "18.4% (inactive)"}, {"smiles": "COc1ccccc1NC(=O)Cn1cc(CN2CCN(c3ccnc4cc(Cl)ccc34)CC2)nn1", "growth": "80.8% (inactive)"}, {"smiles": "N#Cc1c(NC(=O)c2ccccc2I)sc2c1CCCC2", "growth": "50% (inactive)"}, {"smiles": "O=c1c2cc(F)ccc2sc2c(NCCCNCCO)nc3ccc(Cl)cc3c12", "growth": "68.2% (inactive)"}, {"smiles": "CCO/C=N/C1=C(C#N)C(c2ccc(Cl)cc2)c2sc3c(F)cccc3c2O1", "note": "(stereo not given)", "growth": "54.3% (inactive)"}, {"smiles": "O=c1ssc(Cl)c1-c1ccccc1", "growth": "97.3% (inactive)"}, {"smiles": "COc1ccc(/C(N)=N/C(N)=N/c2nc3ccccc3s2)cc1", "growth": "24.3% (inactive)"}, {"smiles": "CCc1cccc(-c2ccccc2)c1", "growth": "106% (inactive)"}, {"smiles": "C=C(C)[C@@H]1C[C@H](O)Cc2cc(Cl)cc(Cl)c2N1", "growth": "97.5% (inactive)"}, {"smiles": "CCOC(=O)C1=C(C)NC(C)=C(C(=O)OCc2ccccc2)C1c1cccc(C#N)c1", "note": "(stereo not given)", "growth": "16% (inactive)"}, {"smiles": "NS(=O)(=O)c1ccc(-n2nc(-c3ccc(Cl)cc3)c3ccccc3c2=O)cc1", "growth": "104% (inactive)"}, {"smiles": "C/C(=N\\N=C(/C)c1cccc([N+](=O)[O-])c1)c1cccc([N+](=O)[O-])c1", "growth": "86.1% (inactive)"}, {"smiles": "C#CCn1cccc1CNc1ccc(OC)cc1", "growth": "-76.9% (active)"}, {"smiles": "COc1ccc(-c2nc(Cl)c3c(C)nn(-c4ccc(F)cc4)c3n2)cc1", "growth": "105% (inactive)"}, {"smiles": "CS(=O)(=O)c1ccc(C(=O)N/N=C/c2ccc3c(c2)OCO3)cc1", "growth": "109% (inactive)"}, {"smiles": "COc1cc2nc(C(=O)N3CCCCC3)cc(Nc3ccccc3)c2cc1OC", "growth": "131% (inactive)"}, {"smiles": "COc1ccc(OC)c(NC(=O)CCCCCCNC(=O)C(O)(O)C(F)(F)F)c1", "growth": "22.6% (inactive)"}, {"smiles": "Cc1c(C(=O)Nc2nc3ccccc3[nH]2)cnn1-c1ccccn1", "growth": "112% (inactive)"}, {"smiles": "CC(C)(O)CC(=O)NCCn1ccc2ncnc(Nc3ccc(Oc4cccc(C(F)(F)F)c4)c(Cl)c3)c21", "growth": "-43.8% (active)"}, {"smiles": "O=C(Nc1cccc(Cl)c1)Nc1cccc(Cn2c(=O)[nH]c3ccc(Oc4ncccn4)cc3c2=O)c1", "growth": "-0.625% (active)"}, {"smiles": "Cc1nc(N)sc1-c1ccnc(Nc2ccc(N3CCOCC3)cc2)n1", "growth": "34.1% (inactive)"}, {"smiles": "CCOC(=O)c1ccc2c(c1)c1c(C)c3ccncc3c(C)c1n2C", "growth": "5.19% (active)"}, {"smiles": "c1ccc(Sc2ncnc3ccccc23)cc1", "growth": "50.3% (inactive)"}, {"smiles": "CCOC(=O)C1=C(C)c2ccc(OC)c(OC)c2C1", "growth": "99.4% (inactive)"}, {"smiles": "CC1CCCN(CCCCCOc2ccc3oc4ccc(Cl)cc4c(=O)c3c2)C1", "note": "(stereo not given)", "growth": "68.7% (inactive)"}, {"smiles": "O=C(c1ccccc1)C1OC1C(=O)c1ccccc1", "note": "(stereo not given)", "growth": "0.0075% (active)"}, {"smiles": "COCCOc1cc2ncnc(N3CCN(c4ncc(S(=O)(=O)N5CCCCC5)cn4)CC3)c2cc1OCCOC", "growth": "75.3% (inactive)"}, {"smiles": "CN1CCN(CCCOc2ccc3ncnc(Nc4ccc(OCc5cccc(F)c5)c(Cl)c4)c3c2)CC1", "growth": "-63.1% (active)"}]}]}
